Screening results (PubChem BioAssay)
NS1 function inh = influenza NS1 inhibition. 0.4% of 270,000 active. Potency, µM (highest dose often 46.1 µM); calls by dose curve; further: actives are rising curves; nearly all actives have a fitted effect of over 50% in size
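In this qHTS, NS1 from influenza A is expressed in budding yeast, where it slows growth. Cells are switched from glucose to 2% galactose medium (pH 6.0, -URA), treated with compound, and growth recovery is read at OD600.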
Cycloheximide cs = affects cycloheximide protein synthesis inhibition readout, counter-screen | cell reporter, cycloheximide protein synthesis inhibition counterscreen | max response, % | 12% of 300,000 active | AID 2314; in the data active means max response mostly above about 13%, no sharp cut-off; inactive means mostly below about 14%; further: read at 38.3 µM for the half of the compounds with a filed dose
Pf growth 96h = P. falciparum growth inhibition at 96 hours; Potency, µM (series often up to 28.7 µM), usual class: inhibitors; P. falciparum luciferase reporter growth, 96 h; 6.9% of 320,000 active
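Erythrocytes infected with luciferase-expressing P. falciparum were dispensed at 2% hematocrit and 0.05% parasitemia (final), then incubated with compounds 96 hours at 37 C in 5% CO2. Luminescence after detection reagent addition reported growth.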
Pf growth 48h = P. falciparum growth inhibition at 48 hours (one generation); P. falciparum luciferase growth in erythrocytes, 48 h; Potency, µM (doses to about 28.7 µM), usual class: inhibitors; 5.9% of 310,000 active; AID 504832
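Cell-based growth assay: transgenic P. falciparum expressing firefly luciferase, cultured in red cells within RPMI 1640 containing 0.5% w/v Albumax, 24 mM bicarbonate and gentamycin. A drop in luciferase activity indicates inhibition.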
Shiga toxin inh = inhibitors of Shiga toxin in Vero cells; Vero cells, Shiga toxin protein synthesis inhibition reporter; inhibition, % at 38.7 µM; 9.2% of 290,000 active; AID 2315; in the data active means inhibition mostly above about 28%, no sharp cut-off; inactive means mostly below about 43%
Each line names hits and unclear results; the compound was inactive in the other large screens; ! = a repeat was not active. Only some compounds are listed: those with a hit (about 21% of all), similar ones and a draw of the others. Unless noted, the call rests on the fitted dose curve; in most records, active means well fitted inhibition curve with a large enough effect; inconclusive means small, poorly fitted or top-dose-only effect, or another doubt; inactive means no such curve, though single readings can be large or run the other way.

Cc1nnc(NC(=O)CSc2ncnc3c2cnn3-c2ccccc2C)s1	none
O=C(NCC1CCCO1)c1ccc2c(=O)n(-c3ccccc3)c(=S)[nH]c2c1 (configuration not stated)	none (no result: NS1 function inh)
CCCn1c(N)c(C(=O)CSc2nnc(C3CC3)n2-c2ccccc2)c(=O)[nH]c1=O	Pf growth 96h 10µM, Pf growth 48h inconclusive (no result: NS1 function inh, Cycloheximide cs, Shiga toxin inh)
Cn1c(=O)n(C/C=C/c2ccccc2)c(=O)c2c1nc1n2CCCN1Cc1ccccc1	NS1 function inh inconclusive, Pf growth 96h 15µM, Pf growth 48h 13µM
CCOc1ccc(CCNC(=O)COC(=O)c2cccc(N(C)C)c2)cc1OCC	none (no result: NS1 function inh, Cycloheximide cs, Shiga toxin inh)
COc1ccccc1NC(=O)CCC(=O)OCC(=O)c1ccc(C)c([N+](=O)[O-])c1	none
Cc1ccc(C)c(N2CCN(C(=O)c3ccc(NC4=NC5CS(=O)(=O)CC5S4)cc3)CC2)c1 (configuration not stated)	Pf growth 96h 10µM
COc1ccc(CCNC(=O)C(C)n2nc(C)c3c(C)n(-c4ccc(C)cc4)nc3c2=O)c(OC)c1 (configuration not stated)	Pf growth 96h 3.3µM, Pf growth 48h 13µM
O=C(c1ccc(-n2cccn2)cc1)N1CCc2ccccc2C1	Cycloheximide cs 24
CCOC(=O)c1cccc(NC(=O)CSc2nncn2-c2ccccn2)c1	none
COc1ccc(-n2c(C)cc(C(=O)CN3C(=O)NC4(CCCc5sccc54)C3=O)c2C)cc1 (configuration not stated)	Pf growth 96h 4.7µM, Pf growth 48h inconclusive
O=C(COC(=O)CCc1c[nH]c2ccccc12)NCc1ccccc1	none
Cc1cccn2c(=O)c3cc(C(=O)NC4CCCCCC4)sc3nc12	Pf growth 96h inconclusive, Pf growth 48h inconclusive
CSc1ccccc1NC(=O)c1ccc(CN2CCOCC2)cc1	Cycloheximide cs 13, Shiga toxin inh 52 (no result: NS1 function inh)
Nc1nc(SCC(=O)c2cc3ccccc3o2)n[nH]1	none
CCCN(CCC)CCCNc1ccc(C(=O)Nc2cccc(OC)c2)cc1[N+](=O)[O-]	Pf growth 48h 1.47µM (no result: NS1 function inh)
CC1CCC(C(C)C)C(O)C1 (configuration not stated)	none (no result: NS1 function inh)
Cc1ccccc1C(=O)N1CCC(C(=O)Nc2ccc(S(=O)(=O)N3CCCCC3)cc2)CC1	Pf growth 96h inconclusive, Pf growth 48h inconclusive
CCCN1CCC(=O)N(CCSc2ccc(C)cc2)CC1	Cycloheximide cs 38, Shiga toxin inh 53
O=[N+]([O-])c1ccc(OCC(O)CN(CCO)CCO)cc1 (configuration not stated)	none
COc1cc(OC)c(OC)cc1/C=C1\CC(C)C/C(=C\c2cc(OC)c(OC)cc2OC)C1=O (configuration not stated)	Pf growth 96h inconclusive, Pf growth 48h 4.7µM
COc1ccc(C(=O)C[n+]2ccc(-c3nnc4n3CCC4)cc2)cc1	Pf growth 96h inconclusive, Pf growth 48h inconclusive
CCOc1ccc(NC(=O)c2cnsn2)cc1	Cycloheximide cs 30, Shiga toxin inh 55 (no result: Pf growth 96h)
CC(C)C(=O)Nc1ccc(C(=O)N/N=C/c2cc(Br)cc(Br)c2O)cc1	Pf growth 96h inconclusive, Pf growth 48h inconclusive
COC(=O)c1cc(C(=O)c2ccc(C(C)(C)C)cc2)c[nH]1	Cycloheximide cs 32, Shiga toxin inh 97
CC(NC(=O)[C@H](NC(=O)[C@@H]1Cc2ccccc2CN1)c1ccccc1)c1ccccc1 (some centres not stated)	Pf growth 96h inconclusive
COP(=O)(/C=C/c1ccccc1)C(O)c1ccc(F)cc1 (configuration not stated)	none (no result: Pf growth 96h)
O=C(CSc1cn(CCNC(=O)c2ccc3ccccc3c2)c2ccccc12)NCc1ccco1	Cycloheximide cs 14.5, Pf growth 96h inconclusive, Pf growth 48h inconclusive
CCc1ccccc1-n1nnc(-c2ccccc2)n1	none
CCOC(=O)c1cc2sccc2n1CC(=O)N1CCCc2ccccc21	Pf growth 48h inconclusive
CCOC(=O)c1ccc(NC(=S)N2CCSC2c2ccc(Br)cc2)cc1 (configuration not stated)	Cycloheximide cs 13
O=C(CCN1CCN(c2ccccc2)CC1)N/N=C/c1ccccc1OC(F)F	none (no result: NS1 function inh)
O=C(NC1=NCCS1)c1cc(-c2cccc(Br)c2)nc2ccccc12	Cycloheximide cs 20, Pf growth 48h inconclusive
NC(=O)C1CCN(C(=O)NC2CC(=O)N(c3ccc4c(c3)OCCO4)C2)CC1 (configuration not stated)	none (no result: NS1 function inh, Cycloheximide cs, Shiga toxin inh)
CC(=O)N[C@@H](Cc1c[nH]c2ccccc12)C(=O)NCc1ccccc1	none
COC1=C(N)C(=O)c2nc(-c3nc(C(=O)O)c(C)c(-c4ccc(OC)c(OC)c4O)c3N)ccc2C1=O	Pf growth 96h 0.0185µM, Pf growth 48h 0.0522µM
Clc1ccc(Cn2c(/C=C/c3ccco3)nc3ccccc32)cc1	Cycloheximide cs 215.6, Pf growth 96h inconclusive, Pf growth 48h inconclusive, Shiga toxin inh 187.4
O=S1(=O)N=C2CCCCCN2C(c2ccc(Br)cc2)N1 (configuration not stated)	Pf growth 96h inconclusive (no result: NS1 function inh)
COc1ccc2oc(-c3ccccc3[N+](=O)[O-])cc(=O)c2c1	Cycloheximide cs 41, Pf growth 48h inconclusive, Shiga toxin inh 81
Nc1nc(-c2ccc(-c3ccccc3)cc2)cs1	Cycloheximide cs 62, Shiga toxin inh 151
CCn1nnc2c(=O)oc3ccccc3c21	Pf growth 96h 4.15µM (no result: NS1 function inh)
O=C(CCCn1c(SCC(=O)NC2CCCCC2)nc2ccccc2c1=O)NCC1CCCO1 (configuration not stated)	Pf growth 96h 12µM, Pf growth 48h inconclusive
CN(C)c1ccc(/C=N\Nc2ccccn2)cc1	Cycloheximide cs 24, Shiga toxin inh 47
Cn1c(=O)c(C(=O)CCl)c(N)n(CC2CC2)c1=O	Pf growth 96h inconclusive
O=C(Nc1cccnc1Oc1ccc(Cl)cc1)c1cccc2ccccc12	none
CC1Cc2ccccc2N1C(=O)CSc1nnnn1C1CCCC1 (configuration not stated)	none
CCOc1ccc(NC(=O)c2ccccn2)cc1	none
COc1ccc(N(CC(=O)NCCOc2ccccc2)S(=O)(=O)c2ccc(C)cc2)cc1	Pf growth 48h inconclusive
Cc1ccccc1OCC(=O)Nc1ccccc1-c1ccccc1	Cycloheximide cs 17.6, Pf growth 96h inconclusive, Shiga toxin inh 42.3
O=C(OCC(=O)c1cccc2ccccc12)c1ccc(CO)cc1	Cycloheximide cs 41.7, Shiga toxin inh 77.5
O=c1cc(-c2ccc(O)cc2)oc2ccc(O)cc12	Cycloheximide cs 55, Shiga toxin inh 54 (no result: NS1 function inh)
O=C(Nc1nc(-c2ccccn2)cs1)Nc1ccc(F)cc1F	Cycloheximide cs 35, Pf growth 96h 1.7µM, Pf growth 48h 1.5µM, Shiga toxin inh 85
Cc1cc(C)cc(N2CC(O)=C(c3nc4ccccc4c(=O)[nH]3)C2=N)c1	none
CCN(C(=O)CN1CCN(c2ccc(O)cc2)CC1)c1c(N)n(Cc2ccccc2)c(=O)[nH]c1=O	Pf growth 96h 4.7µM, Pf growth 48h inconclusive
CCCNC(=O)c1ccc(N2CCC3(CC2)CC(c2ccccc2)=NO3)c(NC(=O)c2cccc(OC)c2)c1	Pf growth 96h 2.08µM, Pf growth 48h inconclusive
CCC(=O)N1CCc2cc(Br)cc(S(=O)(=O)CCC(=O)N(CC)CC)c21	Pf growth 96h inconclusive, Pf growth 48h inconclusive (no result: NS1 function inh)
Cc1cc(=O)n2nc(N3CCC(C(=O)Nc4cccc(Cl)c4C)CC3)sc2n1	none
CN(C)C(=S)c1ccc(N(C)C)cc1	none
O=C(Nc1cccnc1)c1noc2c1CCCC2	Cycloheximide cs 46.8, Shiga toxin inh 85.4
COc1ccc(Br)cc1C(=O)Nc1ccc(Cc2ccncc2)cc1	Pf growth 96h inconclusive, Pf growth 48h inconclusive
CC(C)C(c1nnnn1C1CCCC1)N1c2ccccc2CC1C (configuration not stated)	Pf growth 96h inconclusive, Pf growth 48h 3.7µM
Cc1ccc(Cn2nnc3c(=O)n(Cc4cc(C)ccc4C)cnc32)cc1	Pf growth 96h 1.5µM, Pf growth 48h inconclusive
O=C(OCc1nc2ccsc2c(=O)[nH]1)c1ccc(Cl)s1	none (no result: NS1 function inh, Cycloheximide cs, Shiga toxin inh)
COC(=O)N/N=C/c1cc(C)n(-c2cccc3ccccc23)c1C	Pf growth 96h 15µM, Pf growth 48h 7.4µM
CCCNC(=O)c1noc2c1CCc1cc(OC)ccc1-2	Cycloheximide cs 48.2, Shiga toxin inh 70.9 (no result: NS1 function inh)
